Shown are actives, neighbours in structure and some others; about 2.2% of the full set was active somewhere.
IEC-6 cytotox: counter-screen for KLF5 inhibitors: cytotoxicity in IEC-6 cells; IEC-6 cytotoxicity, luminescence viability; inhibition, % at 5 µM; 290,000 compounds, 0.78% hits; in the data active = inhibition above about 22%;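 note: 0% = plate median of test compound wells and 100% = cytotoxic reference compound wells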
KLF5 inh: kruppel-like factor 5 inhibition; DLD-1 KLF5 promoter-luciferase reporter, luminescence; 290,000 compounds, 0.23% hits; inhibition, % at 5 µM;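 active = inhibition above a per-plate limit of that plate's mean compound inhibition plus 3 SD, cut at about 60% in these data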;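 note: 0% = DMSO wells and 100% = LY294002 at 200 µM; higher means less KLF5 promoter-driven luciferase light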
BaF3 tox: reduces parental Ba/F3 cell viability, JAK2V617F counter-screen; CellTiter-Glo ATP luminescence; inhibition, % at 5.6 µM; 220,000 compounds, 1.1% hits;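 active = inhibition above a per-campaign cutoff, the mean inhibition of all tested compounds plus 3 SD, cut at about 27% in these data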;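 note: 0% = DMSO wells and 100% = JAK Inhibitor I control wells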
APP 5UTR inh: APP translation inhibition; SH-SY5Y APP 5'UTR-luciferase reporter, luminescence; inhibition, % at 2 µM; 190,000 compounds, 0.82% hits;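 active = inhibition above a set limit, derived from the sample mean plus 3 SD, cut at about 45% in these data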
aSyn 5UTR inh: 5' untranslated region of α-synuclein, MLPCN primary screen; alpha-synuclein 5'UTR reporter, inhibitor activity; inhibition, % (tested at 7.5 µM); 300,000 compounds, 0.82% hits; in the data active = inhibition above about 60%;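 note: H4 neuroglioblastoma cells stably carrying SNCA 5'UTR luciferase fusion; 0% = DMSO wells and 100% = positive control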
Ba/F3 V617F tox: lowers viability of Ba/F3 cells expressing EpoR and JAK2V617F. ATP luminescence. inhibition, % at 5.6 µM. 220,000 compounds, 1.1% hits. AID 1446;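 active = inhibition above the campaign mean plus 3 SD over all tested compounds, cut at about 24% in these data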;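 note: cytokine-independent growth of Ba/F3 cells driven by EpoR plus mutant JAK2; 0% = DMSO-treated cells and 100% = JAK inhibitor I control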
BaF3 parental 2: counter-screen for JAK2V617F inhibitors: parental Ba/F3 viability inhibitors; shares compounds with Ba/F3 V617F tox; CellTiter-Glo luminescence; cells kept alive by added IL-3; inhibition, % at 5.6 µM; 580 compounds, 31% hits;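 active = cell growth inhibition above the hit limit set in the earlier mutant JAK2 cell screen, cut at about 27% in these data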;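 note: plate controls were DMSO-treated cells for no effect and JAK Inhibitor I control wells for full effect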
JAK2V617F confrm: Ba/F3 EpoR-JAK2V617F viability loss, confirmation; shares compounds with Ba/F3 V617F tox; CellTiter-Glo luminescence; inhibition, % at 5.6 µM; 580 compounds, 66% hits; AID 1521;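 active = mean inhibition above the hit cutoff derived in the earlier primary screen, cut at about 25% in these data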;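 note: 0% = DMSO-treated cells and 100% = JAK inhibitor I control wells; higher means lower luminescence from reduced cell ATP and viability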
* = called active by the depositor; · = no result given.

SMILES	IEC-6 cytotox	KLF5 inh	BaF3 tox	APP 5UTR inh	aSyn 5UTR inh	Ba/F3 V617F tox	BaF3 parental 2	JAK2V617F confrm
CC1CCCCC1NC(=O)NC(=O)CCl (configuration not stated)	-9	14	-4	-16	-27	19	·	·
Cc1ccccc1CNc1ncnc2cc(Cl)ccc12	9	-3	·	·	-2	·	·	·
CCc1nnc(N/N=C/c2ccc(-c3ccc([N+](=O)[O-])cc3)o2)n1N	10	-16	6	14	-13	1	·	·
Cc1ccccc1N1CCN(Cc2c[nH]c3ccccc23)CC1	2	-19	2	15	37	35*	-5	29*
CC1=C(C(=O)OCc2ccccc2)C(c2cccnc2)n2ncnc2N1 (configuration not stated)	-6	-6	3	3	1	-4	·	·
COc1ccc(-c2csc(NC(=O)Cc3ccccc3F)n2)c(OC)c1	-1	-6	·	·	-8	·	·	·
Fc1ccc(CSc2ncnc3sc4c(c23)CCCC4)cc1	-4	-27	2	-3	36	99*	-3	0
Cc1nc([N+](=O)[O-])c(Br)n1Cc1ccccc1	0	-17	-7	·	-8	36*	-9	46*
Cn1ccnc1/C(=N\NC(=O)c1ccccc1)c1cccc([N+](=O)[O-])c1	2	1	-1	-11	13	-4	·	·
OCCSc1nnc(Nc2ccccc2)s1	-2	-60	-1	-16	-47	65*	-7	-9
CCS(=O)(=O)C1=NSC2=NC(=O)/C(=C\c3ccc(OS(=O)(=O)c4ccccc4)c(OC)c3)C(=N)N21	-4	-16	·	·	-21	·	·	·
CC1(C)CC(=O)c2sc(NC(=O)C(C)(C)C)nc2C1	0	-49	0	-29	-184	-4	·	·
COC(=O)CC1C(=O)NCCN1C(=O)Nc1ccc(Cl)c(Cl)c1 (configuration not stated)	0	-17	5	7	13	2	·	·
O=C(Nc1nc2ccccc2s1)c1cnccn1	-1	-170	4	-56	-39	-1	·	·
CC(C)(C)c1ccc(OCc2ccc(C(=O)N/N=C3\CC4CC=CC34)cc2)cc1 (configuration not stated)	0	-72	1	-18	-17	-7	·	·
O=S(=O)(c1cnc(Cl)c(Br)c1)N1CCc2ccccc21	-5	-16	0	·	30	28*	0	58*
COc1ccc(CC(=O)N(C)CC(=O)Nc2cccc(F)c2)cc1S(=O)(=O)N1CCOCC1	3	-14	·	·	6	·	·	·
O=C(c1ccccc1)C(CCC(CN1CCOCC1)C(=O)c1ccccc1)CN1CCOCC1 (configuration not stated)	9	-14	4	90*	-5	44*	19	100*
O=C1N=C(N2CCOCC2)S/C1=C\c1ccc(OS(=O)(=O)c2ccccc2)cc1	2	-17	12	-13	-12	44*	-5	-3
O=C(CSc1ccc2ccccc2c1Br)Nc1cccc(S(=O)(=O)NC2=NCCCCC2)c1	15	4	1	0	64*	33*	3	75*
O=C(CSc1ccc2ccccc2c1)NCCc1ccc(O)c(O)c1	2	-13	8	26	32	52*	51*	93*
O=C(c1cc(-c2ccccc2)nc2ccccc12)N1CCc2ccccc2C1	-4	-24	1	-16	-1	-3	·	·
COc1ccc(NC(=O)COC(=O)COc2ccc(Br)cc2)cc1	5	3	3	-18	14	1	·	·
NC1=NC2(CCCCC2)N(c2ccc(F)cc2)C(N)=N1	-5	-31	11	4	5	24*	-4	33*
C/C(=N\Nc1nc(C)cc(-c2ccccc2)n1)c1ccc(O)cc1	15	-63	·	·	-24	·	·	·
SMILES	IEC-6 cytotox	KLF5 inh	BaF3 tox	APP 5UTR inh	aSyn 5UTR inh	Ba/F3 V617F tox	BaF3 parental 2	JAK2V617F confrm
CCOc1ccccc1C(=O)NCC(=O)NC(C)c1ccc(-n2ccnc2)cc1 (configuration not stated)	·	·	·	·	-5	·	·	·
CCN(Cc1ccc(OC)c(F)c1)C(=O)CCl	-7	-2	-1	9	-74	39*	13	96*
Cc1cc(NC(=S)N(Cc2cccc(Br)c2)CC2CCC(C(=O)O)CC2)ccc1Cl (configuration not stated)	2	2	25	-22	25	29*	27*	38*
OCC1CCCC(n2cnc3c(=S)nc[nH]c32)O1 (configuration not stated)	11	-5	22	·	9	24*	0	1
COc1ccc(NC(=O)C(Cl)=C(Cl)Cl)cn1	12	4	-3	30	-54	1	·	·
Cc1ccc(C)c(NC(=S)NC(NC(=O)N(C)C)C(Cl)(Cl)Cl)c1 (configuration not stated)	2	16	-2	-8	-3	-5	·	·
Cc1ccc(NC(=O)CN2C(=O)COc3ccc(S(=O)(=O)N4CCCC4)cc32)c(C)c1	-2	-7	·	·	-2	·	·	·
CCn1c(O)c(N=NC(=O)CNC(=O)c2ccccc2F)c2ccccc21	-2	8	·	·	-12	·	·	·
Nc1c(-c2ccccc2)cnn1-c1ccc(C(=O)O)cc1	0	-84	1	-137	-130	53*	-3	-2
COc1ccc2nc(NC(=O)CN3CCOCC3)sc2c1	-1	-23	5	-5	-63	83*	1	-6
COc1ccc(C2c3ccc4ccccc4c3Oc3ncn(CCCO)c(=N)c32)cc1OC (configuration not stated)	6	-1	1	·	-11	81*	0	8
O=C(Nc1cc(S(=O)(=O)N2CCCCC2)ccc1Cl)c1ccccc1NS(=O)(=O)c1ccc(F)cc1	6	6	15	-1	63*	28*	70*	79*
Cc1ccc(OCC(COCc2ccccc2)NC(C)C)cc1 (configuration not stated)	·	·	·	·	1	·	·	·
COc1ccc(Cc2nc3ccc(C(=O)N(C)CC4COCCO4)cc3o2)cc1 (configuration not stated)	-1	-51	·	·	-45	·	·	·
O=C1C(=O)N(c2nccs2)C(c2ccccc2F)/C1=C(\O)c1ccc2c(c1)OCCO2 (configuration not stated)	1	38	·	·	21	·	·	·
O=C(CCl)N(C/C=C/c1ccccc1)c1ccc2c(c1)OCCO2	4	-25	5	-19	-81	40*	20	94*
O=C(NC(NNc1ccc([N+](=O)[O-])cc1)(C(F)(F)F)C(F)(F)F)c1ccc(Cl)cc1	8	-17	1	-4	18	29*	-6	-3
CCOc1ccc(CCNC(=O)COC(=O)Cn2cnc3c2c(=O)n(C)c(=O)n3C)cc1OCC	·	·	·	·	7	·	·	·
CC(=O)c1ccc(OCC(C)C)c(CC(C(N)=O)C(N)=O)c1	-6	-9	6	-4	4	0	·	·
Oc1ccc(/C=C/c2ccnc3ccccc23)cc1	9	-65	26	-69	-112	47*	7	42*
Cc1nn(-c2ccccc2)c(C)c1/C=N/NC(=O)c1cc(-c2cccc3ccccc23)n[nH]1	7	-58	5	4	-2	6	·	·
COc1ccc(-c2ccc(SC)nn2)cc1	20	4	25	-114	75*	24*	32*	30*
CCC(C)n1ncn(-c2ccc(N3CCN(c4ccc(O)cc4)CC3)cc2)c1=O (configuration not stated)	4	57	8	0	73*	33*	59*	48*
